Inconclusive results are not listed. The source made the active and inactive calls. Calls come from the whole dose curve; as a rule, active = well fitted curve in the direction sought with a large enough effect; inconclusive = small, poorly fitted or top-dose-only effect, or another doubt; inactive = no such curve, though single readings can be large; an effect the other way counts as inactive or inconclusive.
Legend:
[1] = qHTS for inhibitors of adenylyl cyclases using a fission yeast platform: a pilot screen against the NCATS LOPAC library (AID 1347410);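 note: plate controls were DMSO vehicle for no effect and DPI positive control for full effect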
Outline: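 Fission yeast qHTS: CHP2027 cells (AC9-GNAS-PDE4D2, fbp1-GFP), 5x10^6 cells/mL working density, EMM + His/Lys/Ura; LOPAC at up to 57 µM final; 18 h dark, 30C; GFP by laser cytometry. DPI positive control, DMSO vehicle.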

[2] = molecular target: Protein phosphatase 1D (Homo sapiens) (UniProt O15297); assay: RapidFire Mass Spectrometry qHTS Assay for Modulators of WT P53-Induced Phosphatase 1 (WIP1) (AID 1347424);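 note: series mostly up to about 63 µM; plate controls were DMSO wells for no effect and GSK830371 inhibitor control at 10 µM for full effect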
Sequence of Protein phosphatase 1D (Homo sapiens) (O15297 whole entry, looked up): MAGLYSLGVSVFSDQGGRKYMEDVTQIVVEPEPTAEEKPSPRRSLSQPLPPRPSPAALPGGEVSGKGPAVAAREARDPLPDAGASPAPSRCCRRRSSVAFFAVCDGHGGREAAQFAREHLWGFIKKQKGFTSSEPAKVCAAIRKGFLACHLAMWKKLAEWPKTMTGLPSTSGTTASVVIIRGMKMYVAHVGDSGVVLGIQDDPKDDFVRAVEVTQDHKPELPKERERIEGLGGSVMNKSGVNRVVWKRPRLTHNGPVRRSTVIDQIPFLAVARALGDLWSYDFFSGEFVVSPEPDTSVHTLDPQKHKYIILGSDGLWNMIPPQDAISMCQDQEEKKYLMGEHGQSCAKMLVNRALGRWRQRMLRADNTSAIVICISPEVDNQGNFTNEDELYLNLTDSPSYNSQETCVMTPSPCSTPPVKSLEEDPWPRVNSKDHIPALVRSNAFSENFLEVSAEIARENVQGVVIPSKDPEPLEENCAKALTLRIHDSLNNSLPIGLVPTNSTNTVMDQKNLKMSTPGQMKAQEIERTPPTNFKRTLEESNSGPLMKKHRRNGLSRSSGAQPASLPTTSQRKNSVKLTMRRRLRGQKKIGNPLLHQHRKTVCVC
Outline: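 RapidFire MS readout of dephosphorylated VEPPL-S-QETFS product, with 1 uM isotope-labelled peptide standard. Reaction: 10 nM WIP1, 2 uM phosphopeptide substrate, 5 min, room temperature, after 1 h compound preincubation; stopped with 0.5% formic acid.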

[3] = molecular target: Protein phosphatase 1D (Homo sapiens) (UniProt O15297); assay: Rhodamine-PBP qHTS Assay for Modulators of WT P53-Induced Phosphatase 1 (WIP1) (AID 1347425); note: % of control where 0% means no effect
Outline: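 5 nM WIP1 + 10 uM Rh-PBP, 50 mM Tris pH 7.5, 30 mM MgCl2, 1 mM TCEP, 0.1 mM EGTA, BSA; cpds pinned, 1 hr RT; + 10 uM phosphopeptide; fluorescence 1-min reads x 11 min; delta = f1 - f0.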

[4] = Primary qHTS for inhibitors of La Crosse Virus (LACV) - induced cell death in SH-SY5Y cells (AID 1508616);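 note: top concentration of the series differs between compounds; 0% = infected DMSO wells and 100% = uninfected DMSO wells; higher means more rescue of cells from virus-induced death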
Outline: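 Screening measures cell viability in LACV-infected SH-SY5Y cultures. Compound was added before virus (0.01 MOI), and ATP was detected by luminescence 6 days later.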

[5] = molecular target: Calcium and integrin-binding protein 1 (Homo sapiens) (UniProt Q99828); assay: Validation qHTS for Identification of Calcium Integrin Binding protein 1 (CIB1) Competitor (AID 1508618); note: % is set by controls: 0 for no effect and ±100 for the full control effect
Sequence of Calcium and integrin-binding protein 1 (Homo sapiens) (Q99828 whole entry, looked up): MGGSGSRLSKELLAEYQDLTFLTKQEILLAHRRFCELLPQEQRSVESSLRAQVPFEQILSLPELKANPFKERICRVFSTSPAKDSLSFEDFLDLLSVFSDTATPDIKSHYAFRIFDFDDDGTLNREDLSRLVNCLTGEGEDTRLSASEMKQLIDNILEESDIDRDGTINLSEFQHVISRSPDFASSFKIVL
Outline: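 Displacement of FITC-alphaIIb peptide (100 nM) from CIB1-GST (1 uM) is monitored by polarization in quantitative HTS format; buffer carries 5 mM CaCl2 and 125 mM NaCl at pH 7.4, incubations are at room temperature.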

[6] = molecular target: Calcium and integrin-binding protein 1 (Homo sapiens) (UniProt Q99828); assay: Primary qHTS for Identification of Calcium Integrin Binding Protein 1 (CIB1) Competitor (AID 1508620);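 note: GST tagged CIB1 binding a fluorescein labelled alphaIIb integrin peptide tracer; top concentration of the series differs between compounds; % is set by controls: 0 for no effect and ±100 for the full control effect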
Outline: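 Fluorescence polarization competition: GST-tagged CIB1 (1 uM final) preincubated with compound 15 min at room temperature, then FITC-labelled alphaIIb peptide (100 nM final) added. After 15 min at room temperature, polarization read at Ex 480/Em 540.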

[7] = Validation qHTS assay for inhibitors of Activation Induced Cytidine Deaminase (AID): UDG Counterscreen signal (AID 1347427); note: 0% is about no effect
Outline: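 Fluorescence at 560 nm excitation, 665 nm emission reports UDG signal after 250 mM NaOH (2x) addition and 30 min. Enzymes (AID 1 uM, UDG 2 U/mL, at 4/3x) preincubated 10 min with compound, then 4 h with 4x 250 nM DJC20/DJC23 substrate at room temperature.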

[8] = molecular target: Single-stranded DNA cytosine deaminase (Homo sapiens) (UniProt Q9GZX7); assay: Validation qHTS assay for inhibitors of Activation Induced Cytidine Deaminase (AID): AID signal (AID 1347429); note: % is set by controls: 0 for no effect and ±100 for the full control effect
Sequence of Single-stranded DNA cytosine deaminase (Homo sapiens) (Q9GZX7 whole entry, looked up): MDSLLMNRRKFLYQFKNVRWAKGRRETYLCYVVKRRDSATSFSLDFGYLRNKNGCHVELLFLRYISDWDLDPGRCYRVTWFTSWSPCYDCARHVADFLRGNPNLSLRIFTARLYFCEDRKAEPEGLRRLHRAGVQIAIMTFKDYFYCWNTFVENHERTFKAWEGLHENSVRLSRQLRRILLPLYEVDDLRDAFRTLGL
Outline: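 Compounds (up to 114 uM final) are tested against AID plus UDG using DJC20/DJC23 FRET substrate. Reactions incubate 4 hr at room temperature, receive NaOH for 30 min, and are read at Ex 540/Em 590 nm.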

NC1[C@H]2CN(c3nc4c(cc3F)c(=O)c(C(=O)O)cn4-c3ccc(F)cc3F)C[C@@H]12 (stereo not given in full)
inactive: outcome [1] | outcome [2] | outcome [3] | outcome [4] | outcome [5] | outcome [6]

COc1ccc(Cl)cc1C(=O)NCCc1ccc(S(=O)(=O)NC(=O)NC2CCCCC2)cc1
inactive: outcome [1] | Potency [7] | Potency [8] | outcome [4]

CCCCc1ncc(/C=C(\Cc2cccs2)C(=O)O)n1Cc1ccc(C(=O)O)cc1
inactive: outcome [1] | outcome [3] | outcome [4] | outcome [6]

CCN(CC)C(=O)Nc1ccc(OCC(O)CNC(C)(C)C)c(C(C)=O)c1 (stereo not given)
inactive: outcome [2] | outcome [3] | outcome [4]

CN1[C@@H]2CC(OC(=O)[C@H](CO)c3ccccc3)C[C@H]1[C@@H]1O[C@@H]12 (stereo not given in full)
inactive: outcome [2] | outcome [3] | outcome [4]

NCCNCCNCCNCCN
inactive: activity change, negative = inhibition [2] -9.15% [at 12.6 µM] | activity change, negative = inhibition [3] 12% [at 11.5 µM] | activity change [4] -4.84% [at 0.858 µM] | outcome [6]

Cn1cc[nH]c1=S
inactive: outcome [2] | outcome [3] | outcome [4] | outcome [6]

CC(=O)Oc1ccc(C2(c3ccc(OC(C)=O)cc3)C(=O)Nc3ccccc32)cc1
inactive: outcome [2] | outcome [3] | outcome [4] | outcome [6]

COc1ccccc1O
inactive: outcome [2] | outcome [3] | outcome [4] | outcome [6]

OCc1cc(C(O)CNCCCCCCOCCCCc2ccccc2)ccc1O (stereo not given)
inactive: outcome [2] | outcome [3] | Potency [7] | Potency [8] | outcome [6]

O=C1O[C@H](CO)[C@@H](O)[C@H](O)[C@H]1O
inactive: outcome [2] | outcome [3] | outcome [4]

CCCCCCCCCCCCCCCC(=O)NCCO
inactive: outcome [2] | outcome [3] | Potency [7] | Potency [8] | outcome [6]

O=c1cc[nH]c(=S)[nH]1
inactive: outcome [2] | outcome [3] | outcome [4]

CC1(C)CO[C@@H](CC(=O)O)CN1
inactive: outcome [2] | outcome [3] | outcome [4]

NC(=O)NC(=O)Cc1ccccc1
inactive: outcome [2] | outcome [3] | outcome [4]

CCC(=O)c1ccc(O)cc1
inactive: outcome [2] | outcome [3] | outcome [4]

CN1[C@@H]2CC[C@H]1CC(OC(=O)C(O)c1ccccc1)C2 (stereo not given in full)
inactive: outcome [2] | outcome [3] | outcome [4] | outcome [6]

N[C@H]1C(O)O[C@H](CO)[C@@H](O)[C@@H]1O (stereo not given in full)
inactive: outcome [2] | outcome [3] | outcome [4]

COc1cc(C)c(Cc2cnc(N)nc2N)cc1OC
inactive: outcome [2] | outcome [3] | outcome [4]

C[C@@H](O)[C@H](N)C(=O)O
inactive: outcome [2] | outcome [3] | outcome [4]

CC1(C)S[C@@H]2[C@H](NC(=O)Cc3ccccc3)C(=O)N2[C@H]1C(=O)O (tested in a mixture with another compound)
inactive: outcome [2] | outcome [3]

CC1CC(OC(=O)C(O)c2ccccc2)CC(C)(C)N1C (stereo not given)
inactive: outcome [2] | outcome [3] | outcome [4] | outcome [6]

O=S(=O)(O)NC1CCCCC1
inactive: outcome [2] | outcome [3] | outcome [4] | outcome [6]

NC1CCN(c2cccc(Cl)n2)CC1
inactive: outcome [2] | outcome [3] | Potency [7] | Potency [8] | outcome [6]

O=C(O)Cc1sc(-c2ccccc2)nc1-c1ccc(Cl)cc1
inactive: outcome [2] | outcome [3] | outcome [4]

C[C@@H]1CN(c2c(F)c(F)c3c(=O)c(C(=O)O)cn(C4CC4)c3c2F)C[C@H](C)N1
inactive: outcome [2] | outcome [3] | outcome [4]

O=C(O)c1ccccc1O
inactive: outcome [2] | outcome [3]

Oc1cccc(O)c1
inactive: outcome [2] | outcome [3] | outcome [4]

OCC(O)CN1CCN(c2ccccc2)CC1 (stereo not given)
inactive: outcome [2] | outcome [3] | outcome [4]

Cc1ccc2nc(N)[nH]c(=O)c2c1Sc1ccncc1
inactive: outcome [2] | outcome [3] | outcome [4]

CCCCC/C(C=O)=C\c1ccccc1
inactive: outcome [2] | outcome [3] | outcome [4]

NS(=O)(=O)c1cc2c(cc1Cl)NC(CSCc1ccccc1)=NS2(=O)=O
inactive: outcome [2] | outcome [3] | outcome [4] | outcome [6]

CCCCCCCCCCCCOS(=O)(=O)O
inactive: outcome [2] | outcome [3] | outcome [4]

Nc1nc2c(ncn2CCC(CO)CO)c(=O)[nH]1
inactive: outcome [2] | outcome [3] | outcome [4]

Nc1ccc(S(=O)(=O)Nc2nccs2)cc1
inactive: outcome [2] | outcome [3] | outcome [4]

COc1ccc2cc1Oc1cc3c(cc1OC)CC[N+](C)(C)[C@H]3Cc1ccc(cc1)Oc1c(OC)c(OC)cc3c1[C@@H](C2)[N+](C)(C)CC3
inactive: outcome [2] | outcome [3] | outcome [4]

O=C1Nc2ccc(Cl)cc2[C@@](C#CC2CC2)(C(F)(F)F)O1
inactive: outcome [2] | outcome [3] | outcome [4] | outcome [6]

O=C1NS(=O)(=O)c2ccccc21
inactive: outcome [2] | outcome [3] | outcome [4] | outcome [6]

Oc1ccc(C(O)CNCCCCCCNCC(O)c2ccc(O)c(O)c2)cc1O (stereo not given)
inactive: outcome [2] | outcome [3] | outcome [4] | outcome [6]

Nc1ccc(S(=O)(=O)NC(=O)c2ccccc2)cc1
inactive: outcome [2] | outcome [3] | outcome [4] | outcome [6]

Cc1ccc(C(C)C)cc2c(C)ccc1-2
inactive: outcome [2] | outcome [3] | outcome [4] | outcome [6]

Cc1cccc(C)c1NC(=O)CN(CC(=O)O)CC(=O)O
inactive: outcome [2] | outcome [3] | outcome [4] | outcome [6]

CC(O)CN(CCN(CC(C)O)CC(C)O)CC(C)O (stereo not given)
inactive: outcome [2] | outcome [3] | outcome [4] | outcome [6]

Cc1ncc([N+](=O)[O-])n1CC(O)CCl (stereo not given)
inactive: outcome [2] | outcome [3] | outcome [4] | outcome [6]

C[C@@H]1CCN(C(=O)[C@H](CCCN=C(N)N)NS(=O)(=O)c2cccc3c2NC[C@H](C)C3)[C@@H](C(=O)O)C1
inactive: outcome [2] | outcome [3] | outcome [4] | outcome [6]

NC(=O)NNc1ccccc1
inactive: outcome [2] | outcome [3] | outcome [4] | outcome [6]

O=C(CCCN1CCN(c2ccccn2)CC1)c1ccc(F)cc1
inactive: outcome [2] | outcome [3] | outcome [4] | outcome [6]

CC(=O)O[C@@]12CO[C@@H]1C[C@H](O)[C@@]1(C)C(=O)[C@H](O)C3=C(C)[C@@H](OC(=O)[C@H](O)[C@@H](NC(=O)OC(C)(C)C)c4ccccc4)C[C@@](O)([C@@H](OC(=O)c4ccccc4)[C@H]21)C3(C)C
inactive: outcome [2] | outcome [3] | outcome [4] | outcome [6]

O=C(O)COc1nn(Cc2ccccc2)c2ccccc12
inactive: outcome [2] | outcome [3] | outcome [4] | outcome [6]

CC1=C(C/C=C(\C)CCC[C@H](C)CCC[C@H](C)CCCC(C)C)C(=O)c2ccccc2C1=O
inactive: outcome [2] | outcome [3] | outcome [4] | outcome [6]

CC[C@@]1(c2ccccc2)NC(=O)N(C)C1=O
inactive: outcome [2] | outcome [3] | outcome [4] | outcome [6]

CS(=O)(=O)c1ccc([C@@H](O)[C@@H](CF)NC(=O)C(Cl)Cl)cc1
inactive: outcome [2] | outcome [3] | outcome [4] | outcome [6]

COc1cc2[nH]c(=O)[nH]c(=O)c2cc1OC
inactive: outcome [2] | outcome [3] | outcome [4] | outcome [6]

N[C@@H](CSCCCO)C(=O)O
inactive: outcome [2] | outcome [3] | outcome [4] | outcome [6]

CCCCN(CCCC)CCCOC(=O)c1ccc(N)cc1
inactive: outcome [2] | outcome [3] | outcome [4] | outcome [6]

CC(COc1ccccc1)NC(C)C(O)c1ccc(O)cc1 (stereo not given)
inactive: outcome [2] | outcome [3] | outcome [4] | outcome [6]

— PubChem BioAssay (NCATS)
